Source: PubChem BioAssay
Shown are actives, neighbours in structure and some others; about 21% of the full set was active somewhere.
SARS PLP yeast: inhibitors of SARS-CoV papain-like protease in yeast; Potency, µM (series often up to 32.9 µM), hits mostly activators; actives 0.19% (n = 330,000); S. cerevisiae expressing SARS-CoV PLpro, growth rescue; note: nearly all actives have a fitted effect of over 55% in size
CHX counter: affects cycloheximide protein synthesis inhibition readout, counter-screen | max response, % | cell reporter, cycloheximide protein synthesis inhibition counterscreen | actives 12% (n = 300,000); in the data active = max response mostly above about 13%, no sharp cut-off; inactive = mostly below about 14%; note: read at 38.3 µM for the half of the compounds with a filed dose
Pf growth 48h: inhibits P. falciparum growth in the first generation, 48 h. P. falciparum luciferase growth in erythrocytes, 48 h. Potency, µM (doses to about 28.7 µM), most hits filed as inhibitors. actives 5.9% (n = 310,000). AID 504832; active = well fitted inhibition curve with a large enough effect; inconclusive = small, poorly fitted or top-dose-only effect, or another doubt; inactive = no such curve, though single readings can be large or run the other way
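Parasite viability was followed by luminescence of a genomically integrated firefly luciferase. Cultures held 0.1% parasitemia at 2% hematocrit (final), incubated under 5% CO2 at 37 C.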
NS1 function inh: influenza NS1 inhibition; Potency, µM (highest dose often 46.1 µM); actives 0.4% (n = 270,000); AID 2326; note: actives are rising curves; nearly all actives have a fitted effect of over 50% in size
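Recovery from NS1-induced slow growth read by OD600 in budding yeast switched to galactose assay medium (pH 6.0, -URA) at 1:100 dilution. Compound 23 nl per well; the matching strain lacking NS1 serves as control.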
Shiga inhibitor: blocks Shiga toxin action in Vero cells. Vero cells, Shiga toxin protein synthesis inhibition reporter. inhibition, % at 38.7 µM. actives 9.2% (n = 290,000); in the data active = inhibition mostly above about 28%, no sharp cut-off; inactive = mostly below about 43%
Pf growth 96h: P. falciparum growth inhibition at 96 hours; AID 504834; Potency, µM (titrated, usually from 28.7 µM), hits mostly inhibitors; P. falciparum luciferase reporter growth, 96 h; actives 6.9% (n = 320,000); active = well fitted inhibition curve with a large enough effect; inconclusive = small, poorly fitted or top-dose-only effect, or another doubt; inactive = no such curve, though single readings can be large or run the other way
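Cell-based qHTS: luciferase-tagged P. falciparum in erythrocytes (2% hematocrit, 0.05% parasitemia final) incubated with compounds for 96 hours, 37 C, 5% CO2; luciferase detection reagent then added and luminescence measured.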
Large screens that a line does not name were inactive. Unless noted, calls come from the whole dose curve.

COc1ccccc1C(=O)Nc1ccc2c(c1)CC1(C(=O)N(C)C(=O)N(C)C1=O)C1CCCN21 (stereo unspecified)	Pf growth 48h inconclusive, Pf growth 96h 2.6µM
CC1=NN(C(=O)c2ccc(C)o2)C(O)(c2ccccc2)C1 (stereo unspecified)	CHX counter 30, Shiga inhibitor active
Cc1ccc([N+](=O)[O-])cc1NC(=O)CN1CCCCC1	Pf growth 96h inconclusive
Cc1cc(C(=O)Nc2ccc(Cl)cc2)on1	CHX counter 23, Shiga inhibitor 58
CN[C@@H]1[C@H](O[C@@H]2O[C@H](CO)[C@@H](N)[C@H](O)[C@@H]2O)O[C@H]2C[C@@H](N)[C@@H](O[C@H]3[C@@H](O)[C@H](O)[C@H](N)C[C@@H]3N)O[C@H]2[C@H]1O	none (no result: SARS PLP yeast, CHX counter, NS1 function inh, Shiga inhibitor)
COc1cc(/C=N/NC(=O)c2ccccn2)ccc1OC(=O)c1ccccc1Br	CHX counter 43.4, Shiga inhibitor 70.9, Pf growth 96h 2.08µM
Cc1noc(C)c1-c1csc(N2CCC(C(N)=O)CC2)n1	none (no result: CHX counter, NS1 function inh, Shiga inhibitor)
Nc1nc(SCC(=O)N2CCCc3ccccc32)[nH]c(=O)c1-c1ccccc1	CHX counter 34, Shiga inhibitor 54
Cc1ccc([N+](=O)[O-])cc1NC(=O)CCSc1ccc(Cl)cc1	Pf growth 96h 9.3µM
CC(Cl)c1cc(-c2ncc(C(F)(F)F)cc2Cl)no1 (stereo unspecified)	CHX counter 23, Shiga inhibitor 84 (no result: NS1 function inh)
C=CCn1c(=NC(=O)c2ccc(S(=O)(=O)N3CCCc4ccccc43)cc2)sc2cc(S(N)(=O)=O)ccc21	Pf growth 48h 5.2µM, NS1 function inh inconclusive, Pf growth 96h 4.7µM
O=C(COC(=O)c1cc(Br)ccc1O)Nc1cccnc1Cl	none (no result: CHX counter, NS1 function inh, Shiga inhibitor)
COc1ccccc1N1CCN(Cc2ccc(C(=O)O)cc2)CC1	none
CC(C)(C)OC(=O)N1CCC[C@H]1C(=O)N/N=C/c1ccc2ncccc2c1	Pf growth 48h inconclusive, Pf growth 96h 12µM
COc1cc(C)nc(OCCNS(=O)(=O)c2cc(C)ccc2C)n1	none (no result: Pf growth 96h)
COC(=O)c1[nH]c2ccc(Cl)cc2c1NC(=O)CN1CCc2cc(OC)c(OC)cc2C1	Pf growth 48h inconclusive (no result: Pf growth 96h)
CCNC(=S)N1CCN(C(=O)C(Cc2ccccc2)NC(C)=O)CC1 (stereo unspecified)	Pf growth 96h 10µM (no result: NS1 function inh)
O=[N+]([O-])c1ccc(N2CCOCC2)cc1SCc1ccco1	none
O=C(c1ccc(C#CC2(O)CCCCC2)cc1)N1CCN(C(c2ccccc2)c2ccccc2)CC1	CHX counter 21 (no result: Pf growth 48h)
COc1ccc(CNC(=O)COc2ccc(Br)c(C)c2)cc1	none
O=C(CCC1CCCCC1)NCCN1C2=NC[C@@H](Cc3ccccc3)N2C[C@H]1Cc1ccc(O)cc1	Pf growth 48h inconclusive, Pf growth 96h 2.33µM
CC1CCCCN1C(=O)CSc1nc2ccsc2c(=O)n1Cc1ccccn1 (stereo unspecified)	NS1 function inh inconclusive, Shiga inhibitor 39.9
O=C(CCS(=O)(=O)Cc1ccccc1F)NCc1ccccc1Cl	none (no result: NS1 function inh)
N#C/C(=C\Nc1ccc2c(c1)OCCO2)c1nc(-c2ccccc2)cs1	none
COc1cccc(CNC(=O)CCNS(=O)(=O)c2cccs2)c1	Pf growth 96h 1.2µM
CCC(C)(C)NC(=O)CN(C(=O)CCC(=O)Nc1nccs1)c1ccccc1C	Pf growth 96h 10µM
Cc1ccc(S(=O)(=O)NCCC(=O)NC2CC2)cc1	none
CNC(=O)c1[nH]nc2c1CCc1cc(OC)ccc1-2	CHX counter 57, Pf growth 48h inconclusive, Shiga inhibitor 87
O=C1CC(NS(=O)(=O)c2ccc3ccccc3c2)CN1c1ccccc1 (stereo unspecified)	none (no result: CHX counter, NS1 function inh, Shiga inhibitor)
CC(C)(C)n1nnnc1C(c1cccs1)N(Cc1ccccc1)Cc1cccnc1 (stereo unspecified)	Pf growth 48h inconclusive
CCOC(=O)Nc1cccc(Cl)c1C	none
Cc1ccc(-c2cc(C(=O)NCc3ccco3)no2)cc1	CHX counter 28, NS1 function inh inconclusive, Shiga inhibitor 43
O=C(NCCC1CCCCN1S(=O)(=O)c1ccccc1)C(=O)NC1CCCC1 (stereo unspecified)	Pf growth 96h inconclusive (no result: CHX counter, NS1 function inh, Shiga inhibitor)
CCOC(=O)N1CCc2c(sc(NC(=O)C3=COCCO3)c2C(N)=O)C1	Pf growth 48h inconclusive, Pf growth 96h inconclusive
Cc1oc(-c2cccs2)nc1CS(=O)CC(=O)NCCCN1CC(C)CC(C)C1 (stereo unspecified)	Pf growth 96h 12µM (no result: Pf growth 48h)
O=C(Nc1ccccc1)C1=C[C@@H](c2coc3ccccc3c2=O)C[C@@H](OCc2ccc(CO)cc2)O1	Pf growth 48h inconclusive, Pf growth 96h inconclusive
O=C(CSc1nnc(-c2cccs2)o1)OC1CCCCC1	none (no result: Pf growth 96h)
Cc1ccc(-c2nc(C(=O)NCCCN(C)C)cc3c2[nH]c2ccccc23)cc1	Pf growth 48h 6.57µM, Pf growth 96h 9.28µM
C/C(=N\NS(=O)(=O)c1ccc(C)cc1)c1ccc(C)o1	none
CC(=O)N[C@@H](C)c1nc2ccccc2n1CCNC(=O)[C@H]1CCCN1c1nc(CN2CCCCC2)cs1	none
Cc1nn(CC(=O)NCc2cccs2)c(=O)c2nn(-c3ccccc3)c(C)c12	none
CC(C)(C)c1ccc(CN(Cc2ccccc2)C(c2ccccn2)c2nnnn2C(C)(C)C)cc1 (stereo unspecified)	Pf growth 48h 1.7µM (no result: Pf growth 96h)
O=C(Oc1nsnc1N1CCCCC1)N1CCOCC1	none
CC1Sc2ccc(S(=O)(=O)CCC(=O)N3CCc4ccccc43)cc2NC1=O (stereo unspecified)	Pf growth 96h 17µM
CC(C)(C)c1cc(NC(=O)Nc2ccccc2)no1	CHX counter 32.6, Shiga inhibitor 70.3
COCCNC(=O)c1ccc(N2CCCCC2)c(NS(=O)(=O)c2ccc(C)cc2)c1	CHX counter 16, Pf growth 48h 5.2µM
CC(C)CC(=O)N1CCN(Cc2ccccc2Cl)CC1	none (no result: Shiga inhibitor)
O=C(NCc1cc(C(F)(F)F)ccc1F)C1CCC(=O)N(C2CCCCCC2)C1 (stereo unspecified)	Pf growth 96h inconclusive
CC(=O)n1cc([C@@H]2C=C(C(=O)Nc3ccccc3)O[C@H](OCCCCO)C2)c2ccccc21	Pf growth 48h inconclusive, Shiga inhibitor 24, Pf growth 96h inconclusive
O=C(c1ccc(CS(=O)(=O)Cc2ccccc2)cc1)N1CCCCC1	Pf growth 96h inconclusive
CCc1ccc(C(=O)Nn2cnc3ccccc3c2=O)cc1	CHX counter 54, Shiga inhibitor 109
CCOC(=O)c1c(NC(=O)CN2CCN(C(=O)c3ccco3)CC2)sc2c1CCCC2	Pf growth 48h 3.7µM
Nc1cc(-c2ccc(Cl)cc2)nn1S(=O)(=O)c1ccc(Cl)cc1	Pf growth 96h 3.3µM (no result: Pf growth 48h)
COc1ccc2cc(S(=O)(=O)N3CCCC3)ccc2c1	Pf growth 96h 6.6µM
Cc1cc(C)n2nc(C(=O)N/N=C/c3ccccc3Cl)nc2n1	none
